Screens: PubChem, several laboratories
Most compounds without a hit are left out; they make up all but 3.2% or so of the library.
Mtb FBA inh – Mtb FBA enzyme inhibitors, primary screen, biochemical, fluorescence, strain H37Rv. purified M. tuberculosis FBA, fluorescence read-out. inhibition, % at 1 µM. hit rate 2.3% among 360,000. AID 588726, 2011; in the data active = inhibition above about 27%
Target sequence (P9WQA3 whole entry, looked up): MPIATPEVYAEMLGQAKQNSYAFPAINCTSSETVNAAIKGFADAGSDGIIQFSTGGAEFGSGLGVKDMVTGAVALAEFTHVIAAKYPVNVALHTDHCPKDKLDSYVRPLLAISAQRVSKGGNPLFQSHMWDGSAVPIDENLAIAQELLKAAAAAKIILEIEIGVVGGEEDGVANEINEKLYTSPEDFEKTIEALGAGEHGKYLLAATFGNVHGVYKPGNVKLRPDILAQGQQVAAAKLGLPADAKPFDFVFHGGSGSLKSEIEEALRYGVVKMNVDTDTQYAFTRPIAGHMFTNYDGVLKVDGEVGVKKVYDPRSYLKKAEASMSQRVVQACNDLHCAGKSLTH
Mtb betalactam – beta-lactam sensitization of Mtb H37Rv, H37Rv | inhibition, % at 25 µM | hit rate 0.27% among 330,000 | M. tuberculosis H37Rv growth with meropenem, percent inhibition; call rule not given here;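 also: growth measured after seven days incubation then overnight dye step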
Mtb UGM inh – M. tuberculosis UGM enzyme inhibitors, primary screen, biochemical, fluorescence polarization, single point. hit rate 0.06% among 320,000. purified UGM, fluorescence polarization probe displacement. inhibition, % at 10 µM. AID 504406, 2011. UDP-galactopyranose mutase (Mycobacterium tuberculosis (strain ATCC 25618 / H37Rv)), …; in the data active = inhibition above about 10%, passing the limit was not always enough
SSB-PriA inh – inhibitors of Klebsiella pneumoniae PriA binding to SSB C-terminal tail, primary screen, biochemical, AlphaScreen | hit rate 0.6% among 430,000 | inhibition, % at 33 µM | AlphaScreen SSBct-PriA binding, biotinylated peptide | PriA–SSB C-terminal tail interaction (Klebsiella pneumoniae); in the data active = inhibition mostly above about 37%, no sharp cut-off; inactive = mostly below about 20%
GDH-TPI counter – GDH-TPI coupling enzyme inhibitors, primary screen, artefact control for M. tuberculosis FBA inhibitor project, biochemical, absorbance, full deck; GDH-TPI coupled enzyme counterscreen, NADH absorbance; inhibition, % at 4.8 µM; hit rate 1.2% among 360,000; AID 588335, 2011; in the data active = inhibition above about 30%
Rv3671c inh – Rv3671c serine protease inhibitors, primary screen, biochemical, fluorescence polarization, M. tuberculosis H37Rv; hit rate 0.048% among 320,000; AID 2606, 2010; inhibition, % at 5.96 µM; P9WHR9; in the data active = inhibition above about 38%;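 also: extracellular domain of Rv3671c used as enzyme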
Hits are given with their value; – = inactive; · = not tested or not shown; + = active, no number; ! = a repeat was not active.

SMILES	Mtb FBA inh	Mtb betalactam	Mtb UGM inh	SSB-PriA inh	GDH-TPI counter	Rv3671c inh
COC(=O)Cc1cc(=O)oc2cc(O)ccc12	+	–	–	–	–	–
Oc1ccc(C=NN=Cc2ccc(O)cc2)cc1	·	·	·	–	·	·
CSc1nc2ccc(NC(=O)c3cccs3)cc2s1	–	–	–	–	–	–
COc1nccnc1OC1CCN(C(=O)Cc2cn(C)c3ccccc23)C1 (centres undefined)	·	·	·	–	·	·
COc1ccc(N(CC(=O)NN=Cc2ccc(-c3ccc([N+](=O)[O-])cc3)o2)S(=O)(=O)c2ccc(C)cc2)cc1	·	·	·	–	·	·
COc1ccc2c(c1)CC/C2=N\NC(=O)c1ccccc1	–	–	–	·	–	–
CC12CCC(C(=O)N(CSC(=S)N/N=C\c3ccccc3)C1=O)C2(C)C (centres undefined)	–	–	–	·	42	–
COc1ccc(-c2ccc(-c3noc(-c4cccs4)n3)c(OC)n2)cc1	–	–	–	–	–	–
CCC(C)(C)C1CCc2sc3nc[nH]c(=O)c3c2C1 (centres undefined)	·	·	·	–	·	·
COc1ccccc1OCC(=O)c1ccc(O)cc1O	·	·	·	–	·	·
CCCc1cc(=O)oc2c3c(cc(OCC(=O)NCC4CCC(C(=O)O)CC4)c12)OC(C)(C)CC3 (centres undefined)	+	–	–	–	–	–
COc1ccc(SCCC(=O)O)cc1	·	·	·	–	·	·
COc1ccc(-n2ncc3c2CC(C)(C)CC3NC(=O)C2=CC(=O)CC(C)(C)O2)cc1 (centres undefined)	153	–	–	–	–	–
Cc1ccc(Cn2cc(C(=O)NNC(=O)NCC(C)C)ccc2=O)cc1	·	·	·	–	·	·
Cc1noc(C)c1C(=O)NCc1ccccc1	–	–	–	–	–	–
COC(=O)CSc1nc2cc(OC)ccc2cc1C#N	–	–	–	–	–	–
COc1cc(OC)c(OC)cc1/C=C/c1cc(C(=O)O)c2ccccc2n1	–	–	–	–	–	–
COc1cccc(CNC(=O)Cc2csc(Nc3cc(OC)ccc3OC)n2)c1	·	·	·	22	·	·
N#Cc1cnc(Nc2nc3ccccc3o2)nc1-c1ccccc1	–	–	–	–	33	–
Cc1ccc(/C=N/NC(=O)c2ccncc2)o1	–	–	–	·	38	–
CCCn1c2c(c(O)c(C(=O)Nc3ncccc3O)c1=O)CCCC2	–	–	–	–	34	–
Cc1ccc2c(C)c(C(=O)N3CCN(c4ncccn4)CC3)oc2c1C	–	·	·	85	–	·
Cc1cccn2c(=O)c3cc(C(=O)NCCN4CCOCC4)c(=N)n(CCN4CCOCC4)c3nc12	150.7	–	–	–	–	–
C=C(C)C1Cc2cc3ccc(=O)oc3cc2O1 (centres undefined)	185	–	–	–	–	–
Cc1ccc(S(=O)(=O)/N=C2\C=C(Nc3ccc(O)cc3)C(=O)c3ccccc32)cc1	–	–	–	·	–	–
SMILES	Mtb FBA inh	Mtb betalactam	Mtb UGM inh	SSB-PriA inh	GDH-TPI counter	Rv3671c inh
CCN(CC)CCN(C(=O)Cc1cccc2ccccc12)c1nc2cc3c(cc2s1)OCO3	·	·	·	35	·	·
CC(Oc1ccc2c3c(c(=O)oc2c1)CCC3)C(=O)NCC1CCC(C(=O)O)CC1 (centres undefined)	–	–	–	–	–	–
CC1CCN(C(=O)c2[nH]cnc2C(=O)N[C@@H](C)C(=O)OCc2ccccc2)CC1	–	–	–	44.1	–	–
CCOC(=O)CNC(=O)/C=C/c1ccc2c(c1)OCO2	–	–	–	–	–	–
COc1ccc(-c2c(-c3ccc(OC)c(F)c3)c3ccccc3n2C)cc1	37	–	–	–	–	–
CCOc1ccc2c(c1)C(C)=CC(C)(C)N2C(=O)Nc1ccccc1	–	–	–	44	–	–
COCCn1c(SCC(=O)N2CCCC2)nnc1-c1ccoc1C	130	–	–	–	–	–
Nc1nc2nc(-c3cccs3)cc(C(F)(F)F)n2n1	+	–	–	–	–	–
Cc1nc2ccc(NC(=S)N3CCCC3)cc2nc1C	–	–	–	–	–	–
Cc1ccc(Cn2c(CO)cnc2SCC(=O)Nc2cccc([N+](=O)[O-])c2)cc1	·	·	·	–	·	·
COc1ccc(C(=O)N/C(=C\c2cn(C)c3ccccc23)C(=O)N2CCOCC2)cc1	–	–	–	–	32	–
Cc1noc(C(=O)NCc2ccccc2)c1Cl	–	–	–	104	–	–
COc1ccc(-c2cc(C(=O)NN=Cc3sccc3C)c3ccccc3n2)c(OC)c1	·	·	·	–	·	·
Cc1cc(=O)oc2cc(OC(=O)C3CCN(C(=O)c4ccc(F)cc4)CC3)ccc12	148.3	–	–	–	–	–
CS(=O)(=O)c1ccc(CC(=O)Nc2nc3ccc4ccccc4c3s2)cc1	·	·	·	–	·	·
